RGS7-Gao: RGS7-Galphao binding modulators, primary screen, biochemical, multiplexed bead flow cytometry; 220,000 tested, 0.35% active; binding response (% of control), % at 10 µM; actives lie on both sides; in the data active = binding response below about 49% or above about 150%; inconclusive = no clear call, values can overlap the other calls; inactive = in between;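 note: fluorescent Galphao held in activated GDP-AlF4 state binding bead-coupled RGS7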
RGS4-Gao reg: modulators of RGS4 binding to Galphao, primary screen, biochemical, multiplexed bead flow cytometry. actives lie on both sides. binding response (% of control), % at 10 µM. 220,000 tested, 0.33% active. Guanine nucleotide-binding protein G(o) subunit alpha (Homo sapiens), P09471. AID 1415, 2008; in the data active = binding response below about 49% or above about 150%; inactive = in between;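 note: fluorescent Galphao activated with aluminum fluoride binding bead-coupled RGS4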
Avidin fluor: green autofluorescence of compounds with avidin beads – biophysical, 488/530 nm, flow cytometry, artefact control, profiling panel; AID 1775, 2009; compound fluorescence 488/530 nm; hits give high values; 220,000 tested, 0.38% active; fluorescence (KMESF) at 10 µM; in the data active = fluorescence above about 47
GSH fluor: compound fluorescence on glutathione beads, profiling panel, artefact control, biophysical, 488/530 nm, flow cytometry; GSH beads flow cytometry, compound fluorescence 488/530 nm; hits give high values; fluorescence (KMESF) at 10 µM; 190,000 tested, 0.25% active; in the data active = fluorescence above about 89;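 note: glutathione beads carrying GST-tagged Bcl family fusion proteins plus one bare bead set; values are compound well signal with DMSO vehicle wells as background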
RGS8-Gao: RGS8-Galphao binding modulators, primary screen, biochemical, multiplexed bead flow cytometry | actives lie on both sides | response (percent of control binding), % at 10 µM | 220,000 tested, 0.34% active | AID 1423, 2008; in the data active = response below about 60% or above about 140%; inactive = in between;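 note: Galphao activated as the GDP aluminium fluoride complex binding bead-coupled RGS8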
RGS16-Gao HTS: modulators of RGS16 binding to Galphao, primary screen, biochemical, human proteins, multiplexed bead flow cytometry. 220,000 tested, 0.38% active. bead-based flow cytometry RGS16-Galphao binding, fluorescence; actives lie on both sides. binding response (% of control), % at 10 µM; call rule not given here;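 note: Galphao activated by GDP with aluminum fluoride before binding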
Target sequence (O15492 whole entry, looked up): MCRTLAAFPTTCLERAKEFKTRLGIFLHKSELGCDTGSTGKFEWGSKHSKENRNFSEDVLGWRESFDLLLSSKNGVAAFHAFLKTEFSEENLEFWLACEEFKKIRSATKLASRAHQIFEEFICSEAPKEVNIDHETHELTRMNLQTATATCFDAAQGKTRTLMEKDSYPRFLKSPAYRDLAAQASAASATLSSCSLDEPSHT
Target sequence (P09471 whole entry, looked up): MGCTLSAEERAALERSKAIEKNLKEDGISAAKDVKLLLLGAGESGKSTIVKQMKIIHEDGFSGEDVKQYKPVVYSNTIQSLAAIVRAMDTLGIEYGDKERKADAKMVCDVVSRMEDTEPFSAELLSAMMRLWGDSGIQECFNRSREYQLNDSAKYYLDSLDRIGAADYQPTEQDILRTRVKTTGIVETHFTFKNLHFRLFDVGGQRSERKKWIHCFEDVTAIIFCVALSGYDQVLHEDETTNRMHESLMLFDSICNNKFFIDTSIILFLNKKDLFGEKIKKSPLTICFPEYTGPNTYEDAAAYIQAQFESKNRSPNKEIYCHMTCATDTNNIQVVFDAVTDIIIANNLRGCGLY
Avidin counter: disruption of biotin probe capture by avidin, counter-screen for RGS protein interaction modulators, biochemical, flow cytometry, bead-based. 1,700 tested, under 10 active. inhibition, % at 10 µM. shares compounds with RGS16-Gao HTS. streptavidin beads, fluorescein-biotin binding;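 active = inhibition above 50%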;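 note: median green fluorescence of gated singlet beads compared with DMSO control wells; 0% = DMSO wells and 100% = complete loss of bead fluorescence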
RGS8-Gao single: RGS8-Galphao binding modulators, confirmation, biochemical, multiplexed bead flow cytometry, single concentration | shares compounds with RGS16-Gao HTS | binding response (% of control), % at 10 µM | 1,700 tested, 3% active | AID 1836, 2009 | bead-based flow cytometry RGS8-Galphao binding, fluorescence; actives lie on both sides; in the data active = binding response below about 72% or above about 130%; inactive = in between;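 note: Galphao activated as GDP AlF4 complex before binding bead RGS8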
RGS7-Gao single: RGS7-Galphao binding modulators, confirmation, biochemical, multiplexed bead flow cytometry, single concentration; 1,700 tested, 7.8% active; shares compounds with RGS16-Gao HTS; AID 1837, 2009; response (percent of control binding), % at 10 µM; bead-based flow cytometry RGS7-Galphao binding; actives lie on both sides; in the data active = response below about 75% or above about 130%; inactive = in between;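 note: fluorescent Galphao activated with GDP and aluminum fluoride binding bead-coupled RGS7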
RGS16-Gao conf: modulators of RGS16-Galphao protein binding, confirmation, biochemical, single concentration, multiplexed bead flow cytometry; bead-based flow cytometry; actives lie on both sides; 1,700 tested, 4% active; shares compounds with RGS16-Gao HTS; response (% of control binding), % at 10 µM; in the data active = response below about 74% or above about 130%; inactive = in between;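 note: Galphao activated as the GDP aluminium fluoride complex binding bead-coupled RGS16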
RGS4-Gao single: modulators of RGS4-Galphao protein binding, confirmation, biochemical, single concentration, multiplexed bead flow cytometry; shares compounds with RGS16-Gao HTS; actives lie on both sides; binding response (% of control), % at 10 µM; 1,700 tested, 4% active; AID 1840, 2009; in the data active = binding response below about 74% or above about 130%; inactive = in between
RGS19-Gao single: regulators of RGS19-Galphao binding, confirmation, biochemical, single point, multiplexed bead flow cytometry | shares compounds with RGS16-Gao HTS | bead-based flow cytometry RGS19-Galphao binding; actives lie on both sides | response (percent of control binding), % at 10 µM | 1,700 tested, 5% active | AID 1841, 2009; in the data active = response below about 50% or above about 160%; inactive = in between;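 note: 100% = no compound control and 0% = blank background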
* hit, by the source's call; [ ] = another dose, or the depositor's remark. In the library only some 1.2% were active in any assay of this set; here they are far more common.

`COc1cccc(-n2c(C)nc3cc(C(=O)O)ccc32)c1` gave RGS7-Gao 160*[activator], RGS4-Gao reg 158*[activator], Avidin fluor 54*, GSH fluor 28, RGS8-Gao 129, Avidin counter -1, RGS8-Gao single 103, RGS7-Gao single 110, RGS16-Gao conf 107, RGS4-Gao single 106 and RGS19-Gao single 108.
COc1ccc(C(=O)c2cc([N+](=O)[O-])ccc2N2CCOCC2)cc1 was read as RGS7-Gao 93, RGS4-Gao reg 89, Avidin fluor 1, GSH fluor 10, RGS8-Gao 87 and RGS16-Gao HTS 69.
For CCOCC(=O)Nc1c(C)n(C)n(-c2ccccc2)c1=O the results were RGS7-Gao 106, RGS4-Gao reg 105, Avidin fluor 14, GSH fluor 31, RGS8-Gao 102 and RGS16-Gao HTS 107.
Cc1c(NC(=O)CSc2n[nH]c(=O)n2-c2ccccc2)c(=O)n(-c2ccccc2)n1C was read as RGS7-Gao 109, RGS4-Gao reg 106, Avidin fluor 9, GSH fluor 17, RGS8-Gao 104 and RGS16-Gao HTS 108.
Screening Cc1ccc2cc(CCNC(=O)c3ccc(Br)o3)c(=O)[nH]c2c1 returned RGS7-Gao 97, RGS4-Gao reg 96, Avidin fluor 22, GSH fluor 22, RGS8-Gao 100 and RGS16-Gao HTS 98.
For O=c1c2c3c(sc2nc(NCCOCCO)n1Cc1ccco1)CCCCC3 the results were RGS7-Gao inconclusive, RGS4-Gao reg 39*, Avidin fluor 1, RGS8-Gao 46*, RGS16-Gao HTS 32, Avidin counter 2, RGS8-Gao single 103, RGS7-Gao single 106, RGS16-Gao conf 105, RGS4-Gao single 106 and RGS19-Gao single 121.
Screening O=C(COC(=O)c1ccc2c(c1)C(=O)N(c1cccc3ncccc13)C2=O)c1ccc(Cl)cc1 returned RGS7-Gao 103, RGS4-Gao reg 101, Avidin fluor 3, GSH fluor 3, RGS8-Gao 107 and RGS16-Gao HTS 103.

Screening results from PubChem BioAssay.
